Test [1] can be described thus: yeast TOR pathway RPL19A-GFP modulators, primary screen, cell-based, S. cerevisiae, multiplex flow cytometry (AID 1862; in the data active = percent of DMSO control GFP below about 86%;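 also: lower values mimic rapamycin by blocking the RPL19A rise seen in DMSO cells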). The conditions noted are these: S. cerevisiae RPL19A-GFP strain, flow cytometry fluorescence, 3 h; at 10 µM; stronger effect = lower value. In general terms: A flow cytometer gives signals particle by particle.
Test [2] is described as follows: modulators of MEP2-GFP levels in yeast, primary screen, S. cerevisiae, multiplex flow cytometry (AID 1867;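 active = GFP response, as percent of the DMSO control, above the screen-wide mean plus 3 SD, about 139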;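 also: median GFP channel fluorescence of barcode-gated MEP2-GFP cells measured by flow cytometry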). The conditions noted are these: S. cerevisiae MEP2-GFP strain, 3 h, at 10 µM, stronger effect = higher value, 100% means same as DMSO wells.
Test [3] is described as follows: modulators of CIT2-GFP expression in yeast, primary screen, S. cerevisiae, GFP fusion, multiplex flow cytometry (AID 1870;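 active = percent response above a set limit, the screen-wide mean plus 3 SD, cut at about 130% in these data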;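 also: barcoded CIT2-GFP strain pooled with four other GFP strains with rapamycin as positive control; median GFP fluorescence per well over plate mean of DMSO wells so 100% = DMSO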). Conditions: 3 h, at 10 µM, stronger effect = higher value.
The nature of test [4]: modulators of LAP4-GFP expression in yeast, primary screen, S. cerevisiae, multiplex flow cytometry (AID 1873;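 active = GFP signal, as percent of the solvent control, above the screen mean plus 3 SD, about 149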). The conditions noted are these: 3 h, at 10 µM, stronger effect = higher value.
Test [5] in a line: modulators of AGP1-GFP expression in yeast TOR pathway, primary screen, cell-based, multiplex flow cytometry, S. cerevisiae (AID 1887;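 active = GFP signal above the screen-wide mean plus 3 SD, that is over about 124.5% of the solvent control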;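 also: AGP1-GFP fusion strain of S. cerevisiae within a five-strain barcoded multiplex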). Conditions: 3 h, at 10 µM, stronger effect = higher value.
Test [6] is described as follows: inhibitors of CD8+ T cell-vesicle binding, pilot screen, LFA-1/ICAM-1 modulator project, MLPCN validation set, flow cytometry (AID 2523;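 active = response below a set limit, under 55% cells CD8-positive and vesicle-bound, and CD8 cells' 90th-percentile brightness under 279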;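 as to vesicle binding response: mean PE anti-B7-1 fluorescence of CD8+ cells relative to row control; 100% = QL9-loaded vesicles with DMSO vehicle in the same plate row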). Conditions: 2C mouse CD8+ T cells, at 7 µM, stronger effect = lower value; double positive events: measured here: CD8+/vesicle+ event percentage.
Test [7] has as its target Integrin beta-1 (Homo sapiens) + Integrin alpha-4 (Homo sapiens) (UniProt P13612+P05556). The test can be described thus: inhibition of HUTS-21 binding to VLA-4, pilot screen, VLA-4 allosteric modulator project, U937 cells, HUTS-21 mAb, flow cytometry, validation set (AID 2674;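 active = inhibition above 50%, about 3 SD of the validation set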;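 also: antibody binding induced by the VLA-4 ligand LDV present at three times its Kd; 0% = LDV ligand with antibody and no compound and 100% = antibody without LDV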). Conditions: HUTS-21 LIBS mAb binding, at 6.7 µM, stronger effect = higher value, binding induced by LDV ligand.

A short description of test [8]: superoxide lowering in aged yeast cells, pilot screen, validation compound set (AID 2706;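 active = superoxide response below 65% of plate, a cut near 3 SD across the whole screen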;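 also: yeast exposed to compound for one week at 30 degrees C before staining; 100% = mean of all compound wells on the same plate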). Conditions: S. cerevisiae aging, superoxide DHE fluorescence; at 10 µM; stronger effect = lower value.
Test [9] deals with Beta-adrenergic receptor kinase 1 (Homo sapiens) (UniProt P25098). In words: GRK2 binders displacing RNA aptamer, biochemical, validation, human GRK2, bead flow cytometry (AID 488806;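 active = aptamer binding inhibition above 30%, about 3 SD of noise from non-fluorescent compounds; inactive = inhibition at or below 30%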). The conditions noted are these: bead-bound GRK2, FAM-aptamer displacement, at 10 µM, stronger effect = higher value.
Chain of Beta-adrenergic receptor kinase 1 (Homo sapiens) (P25098 whole entry, looked up): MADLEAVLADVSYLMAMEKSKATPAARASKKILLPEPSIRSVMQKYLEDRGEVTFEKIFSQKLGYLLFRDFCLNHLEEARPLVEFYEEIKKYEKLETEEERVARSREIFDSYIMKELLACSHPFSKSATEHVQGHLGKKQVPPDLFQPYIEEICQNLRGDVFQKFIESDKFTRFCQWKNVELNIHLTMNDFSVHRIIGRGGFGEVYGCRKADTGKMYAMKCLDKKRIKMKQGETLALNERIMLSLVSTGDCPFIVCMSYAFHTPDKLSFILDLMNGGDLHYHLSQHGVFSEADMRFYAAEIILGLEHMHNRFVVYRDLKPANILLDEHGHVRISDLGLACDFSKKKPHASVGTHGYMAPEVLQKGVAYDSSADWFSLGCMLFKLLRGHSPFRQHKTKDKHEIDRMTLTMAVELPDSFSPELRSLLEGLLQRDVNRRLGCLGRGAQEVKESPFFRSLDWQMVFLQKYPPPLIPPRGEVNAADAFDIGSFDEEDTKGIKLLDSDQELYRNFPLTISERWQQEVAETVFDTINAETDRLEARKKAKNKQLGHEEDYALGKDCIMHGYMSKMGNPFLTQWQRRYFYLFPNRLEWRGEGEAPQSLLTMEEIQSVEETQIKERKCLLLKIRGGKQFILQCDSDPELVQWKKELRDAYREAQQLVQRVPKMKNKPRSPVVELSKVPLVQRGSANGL
For test [10], the target named is Beta-2 adrenergic receptor (Homo sapiens) (UniProt P07550). The test can be described thus: beta2AR agonists driving receptor internalization, pilot screen, cell-based, FAP fluorogen, flow cytometry, validation set (AID 504459;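 active = percent response above 42, roughly 3 SD of non-fluorescent test compounds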;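 also: agonist-driven loss of surface beta2AR via internalization measured by FAP dye flow cytometry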). Conditions: Am2.2-beta2AR cells, FAP surface receptor flow cytometry; at 10 µM; stronger effect = higher value.
Chain of Beta-2 adrenergic receptor (Homo sapiens) (P07550 whole entry, looked up): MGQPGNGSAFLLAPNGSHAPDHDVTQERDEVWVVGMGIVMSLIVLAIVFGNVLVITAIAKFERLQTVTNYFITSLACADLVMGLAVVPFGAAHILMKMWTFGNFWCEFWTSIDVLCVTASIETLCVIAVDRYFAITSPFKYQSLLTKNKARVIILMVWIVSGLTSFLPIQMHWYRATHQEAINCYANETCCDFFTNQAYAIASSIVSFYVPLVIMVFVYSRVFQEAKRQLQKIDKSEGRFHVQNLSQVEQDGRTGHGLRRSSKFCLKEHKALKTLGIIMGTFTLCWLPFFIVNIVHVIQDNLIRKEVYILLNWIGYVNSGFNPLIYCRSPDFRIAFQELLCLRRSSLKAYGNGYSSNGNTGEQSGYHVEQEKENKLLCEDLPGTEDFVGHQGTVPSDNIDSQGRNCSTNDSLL
Test [11] deals with AP-2 complex subunit beta (Homo sapiens) (UniProt P63010). The test can be described thus: inhibitors of arrestin peptide binding to AP2, pilot screen, biochemical, validation set, GST-AP2 beads, flow cytometry (AID 504541;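 active = inhibition above 54%, about 3 SD of non-fluorescent compounds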;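 also: AP2 carries R879A mutation and is captured from E. coli lysate; bead-bound FITC arrestin peptide fluorescence measuring arrestin peptide binding to AP2; 0% = DMSO wells and 100% = excess unlabeled arrestin peptide control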). The conditions noted are these: FITC arrestin peptide, at 10 µM, stronger effect = higher value, AP2 beta2 appendage fragment, R879A mutant.
Chain of AP-2 complex subunit beta (Homo sapiens) (P63010 whole entry, looked up, the tested form may be a part, one chain of several): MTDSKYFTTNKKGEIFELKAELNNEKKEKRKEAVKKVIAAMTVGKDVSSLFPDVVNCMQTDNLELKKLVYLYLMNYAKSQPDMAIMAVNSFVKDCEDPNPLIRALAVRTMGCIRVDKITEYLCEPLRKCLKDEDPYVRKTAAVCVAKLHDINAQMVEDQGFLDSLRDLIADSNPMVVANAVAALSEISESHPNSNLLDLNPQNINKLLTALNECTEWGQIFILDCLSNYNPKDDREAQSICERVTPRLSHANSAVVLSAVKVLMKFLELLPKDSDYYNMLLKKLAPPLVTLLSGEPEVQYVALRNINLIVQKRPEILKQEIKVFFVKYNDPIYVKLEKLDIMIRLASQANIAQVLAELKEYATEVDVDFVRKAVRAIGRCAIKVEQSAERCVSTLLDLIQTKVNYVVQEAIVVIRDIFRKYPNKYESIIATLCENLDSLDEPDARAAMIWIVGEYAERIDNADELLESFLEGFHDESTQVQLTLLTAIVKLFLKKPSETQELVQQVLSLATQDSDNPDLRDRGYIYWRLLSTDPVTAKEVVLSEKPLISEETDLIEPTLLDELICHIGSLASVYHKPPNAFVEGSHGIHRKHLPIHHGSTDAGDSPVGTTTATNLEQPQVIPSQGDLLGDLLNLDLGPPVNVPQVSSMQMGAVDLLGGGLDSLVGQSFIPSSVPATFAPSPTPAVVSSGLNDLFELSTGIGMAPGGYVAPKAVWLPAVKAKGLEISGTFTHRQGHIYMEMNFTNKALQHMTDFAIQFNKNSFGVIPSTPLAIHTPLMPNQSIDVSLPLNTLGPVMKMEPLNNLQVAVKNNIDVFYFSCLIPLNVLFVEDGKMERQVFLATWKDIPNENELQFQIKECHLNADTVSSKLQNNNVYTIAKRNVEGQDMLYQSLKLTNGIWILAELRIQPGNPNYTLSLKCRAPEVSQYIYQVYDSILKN
Test [12] is described as follows: yeast V-ATPase proton transport modulators, S. cerevisiae, pHLuorin, HTS validation (AID 504600; in the data active = response above about 15%;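 also: plate controls were DMSO for no effect and reference compound for full effect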). The conditions noted are these: S. cerevisiae pHLuorin cytosolic pH, at 10 µM, stronger effect = higher value.
Test [13] has as its system anti-desmoglein-3 scFv antibody binding to human DSG3. The test can be described thus: inhibitors of anti-DSG3 scFv binding to DSG3, pilot screen, biochemical, validation compound set, bead-based, flow cytometry (AID 588368;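 active = binding below the plate cutoff, the plate median minus 3 SD, with a reading above zero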;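 also: signal is the median channel fluorescence of bead-bound GFP antibody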). The conditions noted are these: Protein G beads, DSG3-Fc, scFv-GFP binding, at 10 µM, stronger effect = lower value.
The nature of test [14]: inhibitors of fungal efflux pumps CDR1, CDR2, MDR1, pilot screen, validation compound set, multiplex, phenotypic (AID 588506;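 active = efflux inhibition above 0.42, the validation set average plus 4 SD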;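 also: Nile Red retained in cells so higher fluorescence means more efflux inhibition; 0 = negative control wells and 1 = enniatin B 25 µM full block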). Conditions: S. cerevisiae pump-expressing triplex, Nile Red efflux flow cytometry; at 10 µM; stronger effect = higher value; the pumps come from Candida albicans.
The target in test [15] is ATP-binding cassette sub-family B member 6 (Homo sapiens) (UniProt Q9NP58). The test can be described thus: ABCB6 transporter inhibitors, pilot screen, K562-ABCB6 cells, flow cytometry, validation set (AID 588550).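 Also: 0% = DMSO wells and 100% = benzethonium chloride 70 µM positive control.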 The conditions noted are these: K562-ABCB6 porphyrin accumulation, 1 h, at 10 µM, stronger effect = higher value.
Chain of ATP-binding cassette sub-family B member 6 (Homo sapiens) (Q9NP58 whole entry, looked up): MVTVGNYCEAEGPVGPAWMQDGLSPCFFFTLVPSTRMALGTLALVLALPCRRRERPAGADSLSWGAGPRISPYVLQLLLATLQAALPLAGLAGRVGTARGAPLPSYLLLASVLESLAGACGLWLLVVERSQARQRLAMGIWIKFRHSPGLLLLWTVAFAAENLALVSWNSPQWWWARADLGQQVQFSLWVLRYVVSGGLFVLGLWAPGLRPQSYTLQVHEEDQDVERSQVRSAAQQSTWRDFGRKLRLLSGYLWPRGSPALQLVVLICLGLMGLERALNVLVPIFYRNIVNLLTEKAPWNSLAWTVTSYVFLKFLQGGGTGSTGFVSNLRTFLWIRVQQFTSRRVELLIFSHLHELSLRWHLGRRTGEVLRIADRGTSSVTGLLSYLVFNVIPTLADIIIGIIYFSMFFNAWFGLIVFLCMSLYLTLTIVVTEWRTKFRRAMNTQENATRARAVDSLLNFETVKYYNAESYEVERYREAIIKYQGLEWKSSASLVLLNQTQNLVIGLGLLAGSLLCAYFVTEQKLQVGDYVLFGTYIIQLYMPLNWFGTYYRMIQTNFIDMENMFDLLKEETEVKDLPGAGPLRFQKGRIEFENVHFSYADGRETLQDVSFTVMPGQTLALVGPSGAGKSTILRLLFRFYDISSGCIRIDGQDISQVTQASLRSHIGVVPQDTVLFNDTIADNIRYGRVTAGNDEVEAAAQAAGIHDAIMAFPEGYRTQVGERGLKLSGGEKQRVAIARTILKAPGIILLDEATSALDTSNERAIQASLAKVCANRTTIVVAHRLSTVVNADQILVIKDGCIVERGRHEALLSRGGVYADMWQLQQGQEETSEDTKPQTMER
A short description of test [16]: promoters of myeloid differentiation in arrested cells, primary screen, cell-based, GFP/MAC1 double positive, flow cytometry, validation set (AID 588685;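 active = differentiation response of at least 50%, scaled between solvent and reference control, from cells with both markers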;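 also: compound exposure lasts four days before antibody staining and flow analysis; 0% = DMSO wells and 100% = 5 µM fulvestrant positive control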). Conditions: ER-HoxA9 marrow cells, stronger effect = higher value, normalized: vehicle 0, fulvestrant 100.

The structures appear in SMILES notation. Records with an inconclusive call do not appear. Active and inactive are the calls of the source.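 The calls were made as follows, unless noted: active = inhibition above the screen-wide mean plus 3 SD, about 51%; inactive = the rest.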

Chain of Integrin beta-1 (Homo sapiens) + Integrin alpha-4 (Homo sapiens) (P05556 whole entry, looked up): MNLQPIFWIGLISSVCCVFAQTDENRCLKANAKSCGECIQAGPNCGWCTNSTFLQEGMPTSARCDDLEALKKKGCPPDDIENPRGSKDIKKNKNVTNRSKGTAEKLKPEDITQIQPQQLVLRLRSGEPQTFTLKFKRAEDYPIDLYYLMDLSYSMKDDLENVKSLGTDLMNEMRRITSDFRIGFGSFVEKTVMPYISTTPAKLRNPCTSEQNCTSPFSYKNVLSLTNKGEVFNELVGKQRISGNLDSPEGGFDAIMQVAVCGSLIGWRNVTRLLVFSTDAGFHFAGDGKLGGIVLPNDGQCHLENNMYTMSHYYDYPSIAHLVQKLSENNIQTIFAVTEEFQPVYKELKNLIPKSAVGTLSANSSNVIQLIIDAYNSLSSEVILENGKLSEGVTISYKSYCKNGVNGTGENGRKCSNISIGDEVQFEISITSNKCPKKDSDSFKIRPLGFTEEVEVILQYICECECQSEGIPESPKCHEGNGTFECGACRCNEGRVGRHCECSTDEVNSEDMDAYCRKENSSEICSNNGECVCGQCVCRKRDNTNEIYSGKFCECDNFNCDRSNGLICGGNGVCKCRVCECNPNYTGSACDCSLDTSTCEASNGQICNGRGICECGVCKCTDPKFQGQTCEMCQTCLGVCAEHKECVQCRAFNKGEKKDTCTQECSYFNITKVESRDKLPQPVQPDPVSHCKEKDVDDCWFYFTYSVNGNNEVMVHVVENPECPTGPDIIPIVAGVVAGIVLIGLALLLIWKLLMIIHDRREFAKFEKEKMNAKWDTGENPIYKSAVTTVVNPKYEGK
Chain of Integrin beta-1 (Homo sapiens) + Integrin alpha-4 (Homo sapiens) (P13612 whole entry, looked up): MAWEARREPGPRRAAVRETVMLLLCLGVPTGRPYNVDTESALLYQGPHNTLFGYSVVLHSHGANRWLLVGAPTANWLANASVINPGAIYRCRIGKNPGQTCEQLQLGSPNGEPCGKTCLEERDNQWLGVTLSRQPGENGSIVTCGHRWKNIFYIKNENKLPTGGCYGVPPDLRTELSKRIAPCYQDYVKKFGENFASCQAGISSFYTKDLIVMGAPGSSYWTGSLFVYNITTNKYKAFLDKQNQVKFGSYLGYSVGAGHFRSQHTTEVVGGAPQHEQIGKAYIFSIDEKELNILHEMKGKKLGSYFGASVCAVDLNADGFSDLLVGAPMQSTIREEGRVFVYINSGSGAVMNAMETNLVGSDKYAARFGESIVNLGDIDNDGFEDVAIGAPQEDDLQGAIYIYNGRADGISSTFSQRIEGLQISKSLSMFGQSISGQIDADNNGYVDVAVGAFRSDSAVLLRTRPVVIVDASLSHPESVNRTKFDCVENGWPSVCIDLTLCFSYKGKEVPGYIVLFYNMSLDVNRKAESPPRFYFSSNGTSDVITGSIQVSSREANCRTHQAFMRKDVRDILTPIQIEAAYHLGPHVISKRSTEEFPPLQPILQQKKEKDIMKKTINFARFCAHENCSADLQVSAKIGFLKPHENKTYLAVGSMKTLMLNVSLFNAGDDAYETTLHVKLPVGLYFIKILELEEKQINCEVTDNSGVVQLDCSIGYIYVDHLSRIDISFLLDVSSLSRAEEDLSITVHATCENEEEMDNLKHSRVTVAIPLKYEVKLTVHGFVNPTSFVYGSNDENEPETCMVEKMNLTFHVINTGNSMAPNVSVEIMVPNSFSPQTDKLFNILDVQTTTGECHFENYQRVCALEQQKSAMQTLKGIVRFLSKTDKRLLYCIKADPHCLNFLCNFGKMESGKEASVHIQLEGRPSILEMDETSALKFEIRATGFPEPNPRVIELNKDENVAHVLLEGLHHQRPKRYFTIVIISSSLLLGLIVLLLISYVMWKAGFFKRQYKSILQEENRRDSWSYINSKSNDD

For orientation: inhibition means the relative decrease from the control value, in per cent. As for `CC(=O)C1=C(O)C(=O)N(Cc2cccnc2)C1c1ccc(C(C)C)cc1` (stereo not given), the percent of DMSO control GFP in test [1] was 97.5% (inactive). In addition, the GFP response vs DMSO in test [2] is 109% (inactive); in test [4], 113% (inactive). For the same molecule, the percent response of DMSO control in test [3] was 100% (inactive). Also, the GFP response, % of DMSO in test [5] is 104% (inactive). Besides, in [6], the double positive events is 59.9%. For the same molecule, the vesicle binding response in test [6] is 152% (inactive). Further, the results for the inhibition in [7], in test [11] and in [15] were -6.23% (inactive), 5.98% (inactive) and 1% (inactive), respectively. For the same molecule, the superoxide response (% of plate) in [8] is 84.1% (inactive). The aptamer binding inhibition in test [9] is -1% (inactive). Moreover, the results for the response in test [10] and in test [12] were -27.3% (inactive) and 2.79% (inactive), respectively. Moreover, the binding (% of control) in test [13] was 102% (inactive). In addition, the efflux inhibition (fraction of control) in [14] was 0.08 (inactive). Also, the differentiation response in test [16] is -5.97% (inactive).
On to `C=C(C)C(=O)Nc1ccc(NC(C)C)cc1`, for which the percent of DMSO control GFP in [1] is 104% (inactive). Also, the GFP response vs DMSO in test [2] was 104% (inactive); in test [4], 106% (inactive). In test [3], the percent response of DMSO control was 97.6% (inactive). For the same molecule, the GFP response, % of DMSO in [5] was 101% (inactive). The molecule further gave a double positive events in test [6] of 66%. In [6], the vesicle binding response was 170% (inactive). Further, the inhibition in test [7] is 9.63% (inactive); in [11], 19.3% (inactive); in [15], 0% (inactive). In addition, the superoxide response (% of plate) in test [8] was 96.6% (inactive). The aptamer binding inhibition in test [9] is 4% (inactive). The response in test [10] is 0.61% (inactive); in test [12], -7.05% (inactive). Further, the binding (% of control) in [13] is 95.1% (inactive). Moreover, the efflux inhibition (fraction of control) in [14] was -0.09 (inactive). The differentiation response in test [16] is -8.96% (inactive).
Take `COc1ccc(CC(=O)NCC2(c3ccc(OC)c(OC)c3)CCOCC2)cc1`: in test [1], the percent of DMSO control GFP is 103% (inactive). Further, the GFP response vs DMSO in test [2] is 96.3% (inactive); in test [4], 82.8% (inactive). In addition, the percent response of DMSO control in test [3] was 104% (inactive). The GFP response, % of DMSO in test [5] is 89.7% (inactive). The same molecule had a double positive events in test [6] of 54%. For the same molecule, the vesicle binding response in test [6] was 175% (inactive). Moreover, the inhibition in test [7] was 5.03% (inactive); in [11] it was -7.91% (inactive); in test [15] it was -23% (inactive). Moreover, in test [8], the superoxide response (% of plate) was 102% (inactive). Further, the aptamer binding inhibition in [9] is 8% (inactive). Moreover, the values for the response in test [10] and in [12] were -10.1% (inactive) and 0.74% (inactive), respectively. Also, the binding (% of control) in test [13] was 99.3% (inactive). Besides, in test [14], the efflux inhibition (fraction of control) was -0.35 (inactive). In addition, in [16], the differentiation response is -12% (inactive).
Regarding `COc1ccc2cc(C(=O)OC(C)C)sc(=O)c2c1OC`, the percent of DMSO control GFP in test [1] is 106% (inactive). Further, the GFP response vs DMSO in test [2] is 98.6% (inactive); in test [4] it was 121% (inactive). In addition, in [3], the percent response of DMSO control is 95.1% (inactive). For the same molecule, in test [5], the GFP response, % of DMSO is 106% (inactive). Moreover, the double positive events in [6] is 61.9%. The vesicle binding response in [6] was 220% (inactive). The inhibition in test [7] was 3.99% (inactive); in [11], -1.55% (inactive); in test [15] it was 4% (inactive). Moreover, the superoxide response (% of plate) in test [8] was 112% (inactive). In addition, in test [9], the aptamer binding inhibition was 0% (inactive). In addition, the figures for the response in [10] and in [12] were -12.6% (inactive) and -19.1% (inactive), respectively. Also, the binding (% of control) in test [13] was 85.1% (inactive). Also, the efflux inhibition (fraction of control) in [14] is 0 (inactive). Moreover, in [16], the differentiation response is 11.8% (inactive).
With `CC(=O)C1=C(Nc2ccc(C)cc2)CC(C)(O)C(C(C)=O)C1c1ccco1` (stereo not given), the percent of DMSO control GFP in test [1] was 105% (inactive). In addition, the GFP response vs DMSO in test [2] was 104% (inactive); in test [4], 96.6% (inactive). Besides, the percent response of DMSO control in test [3] was 93.1% (inactive). Also, the GFP response, % of DMSO in [5] is 97.2% (inactive). For the same molecule, the double positive events in test [6] was 66.9%. In addition, the vesicle binding response in [6] was 223% (inactive). The inhibition in test [7] is -9.79% (inactive); in [11] it was 36.9% (inactive); in [15], -19% (inactive). In test [8], the superoxide response (% of plate) was 103% (inactive). In addition, the aptamer binding inhibition in [9] is 5% (inactive). Further, the response is 0.66% (inactive) in test [10] and -0.29% (inactive) in test [12]. In test [13], the binding (% of control) is 105% (inactive). In addition, in test [14], the efflux inhibition (fraction of control) was 0.3 (inactive). Further, the differentiation response in [16] was 14.9% (inactive).

The values are drawn from PubChem BioAssay.
